For 9 molecules, growth inhibition results are on record in PubChem BioAssay (NCI).

A short description of assay [1]: NCI Yeast Anticancer Drug Screen. Data for the rad50 strain (AID 155).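 Also: 0% = growth of vehicle-only cultures of the same strain.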 The settings on record: S. cerevisiae rad50 strain growth inhibition, active compounds read high. An outline of the steps: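 Genetically altered yeast (DNA repair pathway); compound treatment; growth inhibition vs vehicle ctrl.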
Assay [2] is described as follows: NCI Yeast Anticancer Drug Screen. Data for the mec2-1 strain (AID 157). The settings on record: S. cerevisiae mec2-1 strain, active compounds read high. An outline of the steps: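 Mutant yeast (mec2-1) grown with compound; growth inhibition relative to vehicle control reported.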
The nature of assay [3]: NCI Yeast Anticancer Drug Screen. Data for the sgs1 mgt1 strain (AID 161).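 Also: 0% = growth of cultures given vehicle only.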 The settings on record: S. cerevisiae sgs1 mgt1 strain, active compounds read high. The procedure, abridged: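 Yeast cells carrying a defined DNA-repair defect were exposed to test compounds. Growth inhibition was measured relative to vehicle-treated controls.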
Assay [4] in a line: NCI Yeast Anticancer Drug Screen. Data for the cln2 rad14 strain (AID 165).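 Also: 0% = growth equal to vehicle treated cultures.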 The settings on record: S. cerevisiae cln2 rad14 strain, active compounds read high. An outline of the steps:
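Readout is yeast growth inhibition versus vehicle-treated controls, using a strain with cln2 and rad14 alterations exposed to compound.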

A short description of assay [5]: NCI Yeast Anticancer Drug Screen. Data for the bub3 strain (AID 167). Conditions: S. cerevisiae bub3 mutant strain, active compounds read high. The procedure, abridged:
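Yeast carrying a defined mutation is treated with each compound, and growth is compared with that of vehicle-exposed cells to give inhibition.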

Assay [6] in a line: NCI Yeast Anticancer Drug Screen. Data for the mlh1 rad18 strain (AID 175). The settings on record: S. cerevisiae mlh1 rad18 strain growth inhibition, active compounds read high. An outline of the steps:
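Genetically defined yeast (DNA repair-deficient) exposed to compounds; growth inhibition determined relative to vehicle.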

[7] abbreviates: at 5.0 µM (retest, dose inferred, filed as 0.5).
Where [8] appears, read: at 50.0 µM (retest, dose inferred, filed as 5.0).

About 79,000 compounds went through this panel and 15% of them were active in at least one assay; those are over-represented in the sample as a whole. A number with no mark means an inactive call. The source made the active and inactive calls. Rule as the data show it: active = growth inhibition above about 70%; inactive = the rest.

In the case of `S=C(Nc1ccccn1)c1ccccn1`, the growth inhibition in assay [1] (setting [7]) is -3%; in assay [1] (setting [8]), 9%; in assay [1] (at 50.0 µM), 23.9%; in assay [2] (setting [7]) it was 6%; in assay [2] (setting [8]), 21%; in assay [2] (at 50.0 µM), 50.3%. Besides, the growth inhibition in assay [3] (setting [7]) was 2%; in assay [3] (setting [8]) it was 43%; in assay [3] (at 50.0 µM) it was 69%; in assay [4] (setting [7]) it was -11%; in assay [4] (setting [8]), -7%; in assay [4] (at 50.0 µM), 18.6%. In addition, the growth inhibition was 3% in assay [5] (setting [7]); 33% in assay [5] (setting [8]); 55.8% in assay [5] (at 50.0 µM); 3% in assay [6] (setting [7]); 46% in assay [6] (setting [8]); 51.4% in assay [6] (at 50.0 µM).

Consider `O=[N+]([O-])c1ccc(S(=O)(=O)Cc2ccccc2)c2nonc12`, for which the growth inhibition in assay [1] (setting [7]) is 6%; in assay [1] (setting [8]), 99% (active); in assay [1] (at 50.0 µM) it was 99% (active); in assay [2] (setting [7]) it was 11%; in assay [2] (setting [8]) it was 99% (active); in assay [2] (at 50.0 µM) it was 98.8% (active). Besides, the growth inhibition in assay [3] (setting [7]) was 10%; in assay [3] (setting [8]), 99% (active); in assay [3] (at 50.0 µM) it was 99% (active); in assay [4] (setting [7]), -11%; in assay [4] (setting [8]), 98% (active); in assay [4] (at 50.0 µM), 96.3% (active). The growth inhibition in assay [5] (setting [7]) is 2%; in assay [5] (setting [8]), 99% (active); in assay [5] (at 50.0 µM), 98.4% (active); in assay [6] (setting [7]), 6%; in assay [6] (setting [8]), 99% (active); in assay [6] (at 50.0 µM) it was 98.2% (active).

Turning to `CC(=O)N1C(c2[nH]c3ccccc3c2Cc2ccccc2)CCN1c1ccccc1` (configuration not stated), the growth inhibition in assay [1] (setting [7]) is -27%; in assay [1] (setting [8]), 94% (active); in assay [1] (at 50.0 µM), 84.9% (active); in assay [2] (setting [7]), -14%; in assay [2] (setting [8]), 98% (active); in assay [2] (at 50.0 µM), 87% (active). Besides, the growth inhibition is -20% in assay [3] (setting [7]); 94% (active) in assay [3] (setting [8]); 88.3% (active) in assay [3] (at 50.0 µM); -12% in assay [4] (setting [7]); 96% (active) in assay [4] (setting [8]); 85.7% (active) in assay [4] (at 50.0 µM). Moreover, the growth inhibition in assay [5] (setting [7]) was -18%; in assay [5] (setting [8]), 96% (active); in assay [5] (at 50.0 µM), 87.5% (active); in assay [6] (setting [7]) it was -27%; in assay [6] (setting [8]), 95% (active); in assay [6] (at 50.0 µM), 83.8% (active).

As for `COc1ccc(CSC(=S)Nc2ccccc2C(F)(F)F)cc1`, the growth inhibition in assay [1] (setting [7]) is 8%; in assay [1] (setting [8]), 93% (active); in assay [1] (at 50.0 µM) it was 98.3% (active); in assay [2] (setting [7]), 6%; in assay [2] (setting [8]), 97% (active); in assay [2] (at 50.0 µM), 99.2% (active). Besides, the growth inhibition in assay [3] (setting [7]) was 1%; in assay [3] (setting [8]), 99% (active); in assay [3] (at 50.0 µM), 99.2% (active); in assay [4] (setting [7]), -1%; in assay [4] (setting [8]), 94% (active); in assay [4] (at 50.0 µM) it was 98.6% (active). In addition, the growth inhibition in assay [5] (setting [7]) is -3%; in assay [5] (setting [8]), 96% (active); in assay [5] (at 50.0 µM) it was 99% (active); in assay [6] (setting [7]), 4%; in assay [6] (setting [8]) it was 95% (active); in assay [6] (at 50.0 µM), 99% (active).

As for `COC(=O)C1(C)CCc2c(ccc3cccc(OC)c23)C1=O` (configuration not stated), the growth inhibition in assay [1] (setting [7]) was 0%; in assay [1] (setting [8]), 99% (active); in assay [1] (at 50.0 µM) it was 1.65%; in assay [2] (setting [7]) it was 0%; in assay [2] (setting [8]), 98% (active); in assay [2] (at 50.0 µM), 21%. Further, the growth inhibition in assay [3] (setting [7]) is 2%; in assay [3] (setting [8]), 98% (active); in assay [3] (at 50.0 µM), 66.9%; in assay [4] (setting [7]), -9%; in assay [4] (setting [8]), 97% (active); in assay [4] (at 50.0 µM) it was -3.75%. Further, the growth inhibition was 20% in assay [5] (setting [7]); 99% (active) in assay [5] (setting [8]); 86.8% (active) in assay [5] (at 50.0 µM); 1% in assay [6] (setting [7]); 99% (active) in assay [6] (setting [8]); 44.5% in assay [6] (at 50.0 µM).

As for `O=[N+]([O-])c1cccc(Cl)c1C(Nc1nncs1)Nc1nncs1`, the growth inhibition in assay [1] (setting [7]) is 7%; in assay [1] (setting [8]), 60%; in assay [1] (at 50.0 µM), 55.5%; in assay [2] (setting [7]), 7%; in assay [2] (setting [8]), 41%; in assay [2] (at 50.0 µM) it was 27.7%. The growth inhibition in assay [3] (setting [7]) was 10%; in assay [3] (setting [8]), 67%; in assay [3] (at 50.0 µM), 73.9% (active); in assay [4] (setting [7]), -1%; in assay [4] (setting [8]), 20%; in assay [4] (at 50.0 µM), 26.6%. In addition, the growth inhibition is -2% in assay [5] (setting [7]); 22% in assay [5] (setting [8]); 33.8% in assay [5] (at 50.0 µM); 3% in assay [6] (setting [7]); 82% (active) in assay [6] (setting [8]); 68.3% in assay [6] (at 50.0 µM).

Regarding `Cc1cc(Br)cc(C(=O)Cl)c1O`, the growth inhibition in assay [1] (setting [7]) was -159%; in assay [1] (setting [8]), -90%; in assay [1] (at 50.0 µM) it was 32.5%; in assay [2] (setting [7]), -51%; in assay [2] (setting [8]) it was -24%; in assay [2] (at 50.0 µM), 22%. For the same molecule, the growth inhibition in assay [3] (setting [7]) was -68%; in assay [3] (setting [8]), -54%; in assay [3] (at 50.0 µM), 30.2%; in assay [4] (setting [7]) it was -69%; in assay [4] (setting [8]), -11%; in assay [4] (at 50.0 µM) it was 28.7%. In addition, the growth inhibition in assay [5] (setting [7]) was -74%; in assay [5] (setting [8]), -47%; in assay [5] (at 50.0 µM), 5.9%; in assay [6] (setting [7]) it was -150%; in assay [6] (setting [8]), -67%; in assay [6] (at 50.0 µM), 34.7%.

Regarding `N=c1ccc2c(c1)[nH]c1c3ccccc3[nH]c3cccc2c31`, the growth inhibition in assay [1] (setting [7]) was 81% (active); in assay [1] (setting [8]) it was 98% (active); in assay [1] (at 50.0 µM), 81.8% (active); in assay [2] (setting [7]), 27%; in assay [2] (setting [8]), 98% (active); in assay [2] (at 50.0 µM), 84% (active). Moreover, the growth inhibition in assay [3] (setting [7]) is 23%; in assay [3] (setting [8]), 98% (active); in assay [3] (at 50.0 µM), 89.1% (active); in assay [4] (setting [7]) it was 21%; in assay [4] (setting [8]), 98% (active); in assay [4] (at 50.0 µM), 90% (active). The growth inhibition in assay [5] (setting [7]) is 18%; in assay [5] (setting [8]), 98% (active); in assay [5] (at 50.0 µM) it was 88.3% (active); in assay [6] (setting [7]) it was 33%; in assay [6] (setting [8]) it was 97% (active); in assay [6] (at 50.0 µM), 87% (active).

As for `CN1COc2c(Cl)cc(Cl)cc2C1`, the growth inhibition is -3% in assay [1] (setting [7]); 85% (active) in assay [1] (setting [8]); 76.2% (active) in assay [1] (at 50.0 µM); -2% in assay [2] (setting [7]); 45% in assay [2] (setting [8]); 57.2% in assay [2] (at 50.0 µM). The growth inhibition is 0% in assay [3] (setting [7]); 91% (active) in assay [3] (setting [8]); -5.15% in assay [3] (at 50.0 µM); -3% in assay [4] (setting [7]); 46% in assay [4] (setting [8]); -4% in assay [4] (at 50.0 µM). Besides, the growth inhibition in assay [5] (setting [7]) is -4%; in assay [5] (setting [8]), 75% (active); in assay [5] (at 50.0 µM), 45.5%; in assay [6] (setting [7]) it was -1%; in assay [6] (setting [8]), 86% (active); in assay [6] (at 50.0 µM), 42.5%.
